Nrf2 activator = Nrf2 pathway activation; AREc32 ARE-luciferase reporter (MCF7-derived line), luminescence, 24 h; Potency, µM (top dose mostly 46.1 µM), usual class: activators; hit rate 0.31% among 410,000; AID 624171; note: nearly all actives have a fitted effect of over 65% in size
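Steps: seed AREc32_Fluc cells (1000/well, 5% FBS OPTI-MEM); incubate overnight at 37 deg C; add 23 nL compound; incubate 24 hr; add Steady-Glo; hold 30 min RT; read luminescence.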
A549 viability = A549 cytotoxicity, counter-screen for Nrf2 inhibitors; Potency, µM (doses to about 46 µM), usual class: inhibitors; hit rate 0.16% among 390,000; A549 ARE-Fluc cells, CellTiter-Fluor viability, 18-24 h
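A549 ARE-Fluc cells in 5% FBS OPTI-MEM, 5000 cells/well, rested 2 h then exposed to compounds in concentration-response for 18-24 h at 37 °C. Viability by CellTiter-Fluor fluorescence (Ex 405/Em 525) after 30 min; luciferase luminescence (BugLite, 15 min, RT) read afterwards.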
ELG1 repair inh = blocks ELG1-dependent DNA repair in HEK293T cells. HEK293T ELG1-luciferase reporter, luminescence, 16 h; DNA damage induced by 5-fluorouridine. Potency, µM (titrated, usually from 46.1 µM), actives largely listed as inhibitors. hit rate 2.3% among 330,000. AID 504467; note: nearly all actives have a fitted effect of over 55% in size
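Cells (2,000 per well) received 5-fluorouridine plus test compound or DMSO and were incubated 16 hr at 37 °C, 5% CO2. Luciferase activity was read by luminescence 30 min after ONE-Glo addition; signal suppression marked inhibition of damage-induced ELG1 function.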
IDH1 R132H inh = inhibitors of human mutant IDH1 R132H; Potency, µM (doses to about 76.6 µM), hits mostly inhibitors; AID 602179; hit rate 0.093% among 390,000; IDH1-R132H enzyme, NADPH consumption, diaphorase/resazurin fluorescence; O75874; note: nearly all actives have a fitted effect of over 65% in size
Target sequence (O75874 whole entry R132H, stated change not applied): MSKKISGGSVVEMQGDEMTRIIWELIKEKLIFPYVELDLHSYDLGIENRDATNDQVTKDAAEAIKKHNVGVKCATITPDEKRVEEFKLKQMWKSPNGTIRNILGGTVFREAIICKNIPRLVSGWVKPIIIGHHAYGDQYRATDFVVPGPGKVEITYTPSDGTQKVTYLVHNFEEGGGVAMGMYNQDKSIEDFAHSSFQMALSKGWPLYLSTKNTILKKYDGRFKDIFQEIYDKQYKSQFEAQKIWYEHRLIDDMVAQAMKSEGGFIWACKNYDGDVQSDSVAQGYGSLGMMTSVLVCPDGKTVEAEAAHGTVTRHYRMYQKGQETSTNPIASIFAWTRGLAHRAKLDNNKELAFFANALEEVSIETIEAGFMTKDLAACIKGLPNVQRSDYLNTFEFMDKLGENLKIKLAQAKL
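IDH1-R132H (0.5 ug/mL) preincubated 30 min with compound, then NADPH (0.016 mM) and alpha-KG (2 mM) added; 80 min at RT, pH 7.5. Remaining NADPH coupled via diaphorase/resazurin to fluorescence (540/590 nm); concentration-response curves normalized to no-enzyme control.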
Nrf2 block = inhibitors of Nrf2 signaling; hit rate 2.1% among 360,000; A549 ARE-Fluc reporter, luciferase luminescence, 18-24 h; AID 504444; Potency, µM (titrated, usually from 46 µM), hits mostly inhibitors; note: nearly all actives have a fitted effect of over 60% in size
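Nrf2 function is reported as luminescence of an ARE-controlled luciferase in A549 cells. Compounds were tested at several concentrations, and a CellTiter-Fluor read on the same wells flagged cytotoxicity.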
Large screens that a line does not name were inactive. The list is not random: actives were taken first. Their share in the collection is about 3.8%. Calls come from the whole dose curve; as a rule, active = well fitted curve in the direction sought with a large enough effect; inconclusive = small, poorly fitted or top-dose-only effect, or another doubt; inactive = no such curve, though single readings can be large; an effect the other way counts as inactive or inconclusive.

CCOC(=O)Cc1csc(NC(=O)c2cccc([N+](=O)[O-])c2)n1	ELG1 repair inh inconclusive
O=C(CNC(=O)c1ccccc1)OCC(=O)c1ccc2ccccc2c1	none (no result: Nrf2 activator, ELG1 repair inh, IDH1 R132H inh)
Clc1ccc(Nc2nc(-c3ccccc3)c3cc(Cl)ccc3n2)cc1	none (no result: ELG1 repair inh)
Cc1ccc(NC(=O)c2ccccc2NS(=O)(=O)c2ccc(Cl)s2)cc1S(=O)(=O)N1CCOCC1	A549 viability inconclusive, ELG1 repair inh 23µM, Nrf2 block 23µM
Cc1ccc(S(=O)(=O)N2CCN(c3nc(-c4ncccn4)nc4ccccc34)CC2)cc1	none (no result: Nrf2 activator, ELG1 repair inh, IDH1 R132H inh)
COC(CNC(=O)c1cn(C)c2ccc(S(=O)(=O)N(C)C3CCCCC3)cc2c1=O)OC	ELG1 repair inh 5.2µM, Nrf2 block inconclusive
COc1ccc(-c2nc(SCC(=O)Nc3ccc4c(c3)OCCO4)c(-c3ccc(C)cc3)[nH]2)cc1OC	A549 viability inconclusive (no result: ELG1 repair inh)
Cc1cccc(NC(=O)c2ccc(-c3nc(CSc4ccccc4)c(C)o3)cc2)c1C	Nrf2 block 13µM (no result: ELG1 repair inh)
COc1ccc(CCNC(=O)c2cc3c(=O)n4ccccc4nc3n(C3CCCCC3)c2=N)cc1	A549 viability inconclusive, ELG1 repair inh 23µM
CN1CCN(C(=O)c2cc(COc3ccc(F)cc3Cl)on2)CC1c1ccccc1 (stereo not given)	A549 viability inconclusive, Nrf2 block 13µM
Clc1ccc2c(NCc3ccccn3)ncnc2c1	Nrf2 activator 6.3µM (no result: Nrf2 block)
Cc1ccc(S(=O)(=O)CCC(=O)Nc2sccc2C(N)=O)cc1	none
Cc1ccccc1CNC(=O)c1ccc(CS(=O)Cc2ccc(Cl)cc2)o1 (stereo not given)	none (no result: ELG1 repair inh)
CC(C)(CNC(=O)c1ccc(S(=O)(=O)Nc2ccccc2F)cc1)N1CCOCC1	Nrf2 block inconclusive
CSc1cccc(NC(=O)C2CCN(S(=O)(=O)c3ccc4c(c3)NC(=O)CO4)CC2)c1	Nrf2 block 23µM
O=C(NCCc1ccccc1Cl)c1ccc(Cn2c(=O)c3cccn3c3cccnc32)cc1	A549 viability inconclusive, Nrf2 block inconclusive (no result: ELG1 repair inh)
COc1cc(Br)c(/C=C/c2ccc3cccc(O)c3n2)cc1OC	ELG1 repair inh inconclusive
COc1ccc(CN(C)C[C@@H]2OCc3cnnn3CCCC(=O)N([C@H](C)CO)C[C@H]2C)cc1	none (no result: A549 viability, ELG1 repair inh, Nrf2 block)
Cc1ccc(-c2csc3nc[nH]c(=S)c23)cc1	ELG1 repair inh inconclusive, Nrf2 block inconclusive
CC1([N+](=O)[O-])COC2(CCCCC2)OC1	none (no result: ELG1 repair inh)
CN(c1ccccc1)S(=O)(=O)c1ccc(NC(=O)c2ccc(-c3ccccc3)cc2)cc1	ELG1 repair inh inconclusive, Nrf2 block 15µM
CC(=O)c1sc(NC(=O)CCS(=O)(=O)c2ccccc2)nc1C	Nrf2 activator inconclusive, A549 viability inconclusive, Nrf2 block 20.6µM
COc1ccc(CCNC(=O)c2ccc3c(c2)CCN3S(C)(=O)=O)cc1	none (no result: ELG1 repair inh)
S=C(Nc1ccccc1)N1CCC(Cc2ccccc2)CC1	Nrf2 block 16µM
CCN(CC)S(=O)(=O)c1cccc(NC(=O)CCNC(=O)c2ccc([N+](=O)[O-])cc2)c1	Nrf2 block 23µM
CC(=O)c1nnn(-c2nc(N)nc(N(c3ccccc3)c3ccccc3)n2)c1C	none
COc1cc(C(=O)OCC(=O)NCc2ccc(F)cc2)cc(NC(=O)c2cccs2)c1OC	ELG1 repair inh 21µM, Nrf2 block inconclusive
Cc1nn2c(N3CCN(C)CC3)c3c(nc2c1-c1ccccc1)CCCC3	none
O=[N+]([O-])c1ccc(/C=N/N=C/c2ccc([N+](=O)[O-])o2)o1	Nrf2 activator 4µM, A549 viability 21µM, ELG1 repair inh inconclusive, Nrf2 block inconclusive
COc1ccc2cc(/C(C)=N/NC(=O)c3cc(C)oc3C)ccc2c1	none (no result: A549 viability, ELG1 repair inh, Nrf2 block)
CCC(Sc1nc2cc(OC)c(OC)cc2c(=O)n1CCc1ccc(OC)c(OC)c1)C(=O)NCCOC (stereo not given)	ELG1 repair inh 18µM, Nrf2 block inconclusive
O=C(c1ccco1)N1CCC(c2nc3c(nnn3Cc3ccccc3Cl)c(=O)[nH]2)CC1	none
CC(C)c1ccc(Nc2nc(Nc3ccc(Cl)cc3)nc(N3CCOCC3)n2)cc1	none (no result: Nrf2 activator, ELG1 repair inh, IDH1 R132H inh)
CCn1cc(C(=O)NCc2cccnc2)c(=O)c2cc(F)c(N3CCN(C(=O)c4ccco4)CC3)cc21	ELG1 repair inh 21µM (no result: Nrf2 block)
CCOC(=O)c1cc(NC(=O)Cc2ccc(S(=O)(=O)N3CCOCC3)s2)cc(C(=O)OCC)c1	ELG1 repair inh 6.51µM, Nrf2 block inconclusive
CCCCCN(C(=O)CCC(=O)OCC(=O)c1ccc(C(C)CC)cc1)c1c(N)n(CCCC)c(=O)[nH]c1=O (stereo not given)	A549 viability inconclusive, Nrf2 block 10µM
COc1cc([N+](=O)[O-])c2ncccc2c1	none (no result: Nrf2 activator, ELG1 repair inh, IDH1 R132H inh)
O=C(NCc1cccnc1)c1[nH]c(C(F)(F)F)nc1-c1ccccc1	none (no result: A549 viability, ELG1 repair inh, IDH1 R132H inh, Nrf2 block)
COc1ccc(-c2cc(C(=O)Nc3c(C)nn(Cc4ccccc4Cl)c3C)no2)cc1OC	ELG1 repair inh 23µM (no result: Nrf2 block)
CC(C)(C)C(=O)Nc1nnc(SCC(=O)NC2CCCCC2)s1	none
CCc1ccc2[nH]c(=O)c(CN(CC3CCCO3)C(=S)NCc3ccco3)cc2c1 (stereo not given)	ELG1 repair inh 18µM
COc1ccccc1CNC(=O)CCNS(=O)(=O)c1ccc2c(c1)CCCC(=O)N2	Nrf2 block inconclusive (no result: ELG1 repair inh)
O=C(Nc1cccc(S(=O)(=O)c2cccc(NC(=O)c3ccco3)c2)c1)c1ccco1	ELG1 repair inh 23µM, Nrf2 block inconclusive
Cc1ccc2nc(/N=C(\N)NC(=O)NC3CCCCC3)nc(C)c2c1	A549 viability 23µM, Nrf2 block 8.2µM
Cc1ccc(NC(=O)CN(C)S(=O)(=O)c2cccc3nsnc23)cc1Cl	ELG1 repair inh inconclusive, Nrf2 block 18µM
O=C(Nc1ccc(CN2CCOCC2)cc1)c1ccc(-c2cc(Cl)ccc2Cl)o1	A549 viability inconclusive, ELG1 repair inh 23µM, Nrf2 block inconclusive
CN(Cc1ccc(OC(F)F)cc1)C(=O)C1CCN(S(=O)(=O)c2ccc3c(c2)OCCO3)CC1	ELG1 repair inh 7.3µM, Nrf2 block 23µM
Cc1nc(-c2ccc([S+](=O)([O-])N3CCN([S+](=O)([O-])c4c(F)cccc4F)CC3)s2)cs1	none (no result: Nrf2 activator, ELG1 repair inh, IDH1 R132H inh)
O=C(COc1ccccc1/C=C1\SC(=S)NC1=O)Nc1ccc(F)cc1	Nrf2 activator inconclusive, A549 viability inconclusive, ELG1 repair inh inconclusive, Nrf2 block 23µM
CCOc1ccc(NC(=O)CCS(=O)(=O)c2cc3c4c(c2)CCN4C(=O)CC3)cc1	Nrf2 block inconclusive (no result: ELG1 repair inh)
NC(=O)c1cccc(-c2cnc(N)c(C(=O)c3cccnc3)n2)c1	A549 viability inconclusive, Nrf2 block inconclusive (no result: ELG1 repair inh)
Cc1ccc(NC(=O)c2cc(NC(=O)c3ccco3)ccc2N2CCOCC2)cc1Cl	ELG1 repair inh 16µM (no result: Nrf2 block)
CN(C)/C=C/C(=O)c1ccc([N+](=O)[O-])c(CS(=O)(=O)c2ccc(Cl)cc2)c1	ELG1 repair inh inconclusive
Cc1ccc(C(=O)c2oc3ccccc3c2NC(=O)c2cc(-c3cc(C)ccc3O)n[nH]2)cc1	ELG1 repair inh inconclusive, Nrf2 block 26µM
CCOc1cc(S(=O)(=O)N2CC=C(c3ccc(F)cc3)CC2)c(OCC)cc1-n1cnnn1	ELG1 repair inh 5.8µM, Nrf2 block inconclusive
